Compound activity from PubChem BioAssay.
Giardia FBPA inh-1: Giardia lamblia aldolase inhibition. 290,000 compounds, 0.71% hits. purified Giardia FBPA. Potency, µM (doses to about 59.6 µM), most hits filed as inhibitors; note: nearly all actives have a fitted effect of over 55% in size
Target sequence (A8B2U2 whole entry, looked up): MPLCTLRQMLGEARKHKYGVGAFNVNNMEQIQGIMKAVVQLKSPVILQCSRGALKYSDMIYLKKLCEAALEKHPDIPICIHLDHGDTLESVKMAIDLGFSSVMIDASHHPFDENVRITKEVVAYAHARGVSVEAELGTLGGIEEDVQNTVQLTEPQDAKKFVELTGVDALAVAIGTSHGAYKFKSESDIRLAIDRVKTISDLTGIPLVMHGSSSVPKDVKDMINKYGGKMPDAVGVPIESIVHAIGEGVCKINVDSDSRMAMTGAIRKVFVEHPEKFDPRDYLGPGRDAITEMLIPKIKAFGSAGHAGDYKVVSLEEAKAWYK
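Giardia FBPA (40 nM reagent) was preincubated 10 min at RT with compound (up to 57.5 uM final), then substrate plus GAPDH/TPI/NAD/arsenate coupling system with diaphorase/resazurin was added; resorufin fluorescence (525/598 nm) was read after 20 min.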
LmPK inh: LmPK (Leishmania mexicana) enzyme inhibition; purified LmPK, Kinase-Glo ATP luminescence, 1 h; Q27686; 290,000 compounds, 0.37% hits; AID 1721; Potency, µM (top dose mostly 57.5 µM), usual class: inhibitors
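Kinase-Glo luminescence read after 1 h RT reaction of 0.1 nM LmPK with 0.5 mM PEP and 0.1 mM ADP. Activity scaled between uninhibited and enzyme-free controls.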
Sm TGR inh: blocks Schistosoma mansoni thioredoxin glutathione reductase | Q962Y6 | 360,000 compounds, 3% hits | AID 485364 | purified TGR, DTNB reduction, TNB absorbance 405 nm | Potency, µM (highest dose often 114 µM), actives largely listed as inhibitors; note: nearly all actives have a fitted effect of over 60% in size
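Kinetic colorimetric format: TGR-catalysed, NADPH-driven DTNB reduction monitored via TNB absorbance. Enzyme dispensed at 20 nM; compound exposure 15 min at room temperature before reaction start.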
Cycloheximide cs: affects cycloheximide protein synthesis inhibition readout, counter-screen; cell reporter, cycloheximide protein synthesis inhibition counterscreen; max response, %; 300,000 compounds, 12% hits; AID 2314; in the data active = max response mostly above about 13%, no sharp cut-off; inactive = mostly below about 14%; note: read at 38.3 µM for the half of the compounds with a filed dose
Shiga inhibitor: blocks Shiga toxin action in Vero cells. Vero cells, Shiga toxin protein synthesis inhibition reporter. inhibition, % at 38.7 µM. 290,000 compounds, 9.2% hits. AID 2315; in the data active = inhibition mostly above about 28%, no sharp cut-off; inactive = mostly below about 43%
TbPYK inhibitor: inhibitors of Trypanosoma brucei pyruvate kinase | Q57TT1 | TbPYK enzyme, Kinase-Glo Plus ATP luminescence, 45 min | Potency, µM (titrated, usually from 76.8 µM), usual class: inhibitors | 410,000 compounds, 0.12% hits; note: nearly all actives have a fitted effect of over 50% in size
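TbPYK + substrate in 50 mM TEA pH 7.2, 100 mM KCl, 10 mM MgCl2, 0.05% BSA, 0.01% Tween-20; cpd pinned; ADP 130 uM final; 45 min RT; Kinase-Glo Plus 10 min; luminescence endpoint.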
Giardia growth: blocks growth of Giardia lamblia trophozoites. shares compounds with Giardia FBPA inh-1. Giardia lamblia trophozoite growth inhibition. Potency, µM (top dose mostly 57.5 µM), usual class: inhibitors. 1,500 compounds, 5% hits. AID 2785;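 note: trophozoites exposed to compound for 48 h at 37 °C; nearly all actives have a fitted effect of over 70% in size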
Mammal cell tox: counter-screen for Giardia aldolase inhibitors: mammalian cell toxicity; Potency, µM (top dose mostly 57.5 µM), usual class: inhibitors; mammalian cell viability counter-screen, qHTS; 1,500 compounds, 4% hits; AID 2786; shares compounds with Giardia FBPA inh-1;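 note: Chinese hamster ovary cells used as mammalian cytotoxicity surrogate; viability measured as cellular ATP by luminescence; compound exposure lasted 48 h before reading; nearly all actives have a fitted effect of over 60% in size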
Giardia FBPA inh-2: confirmation of Giardia fructose-bisphosphate aldolase inhibitors. 1,500 compounds, 5% hits. shares compounds with Giardia FBPA inh-1. purified Giardia aldolase enzyme activity, qHTS. AID 2787. Potency, µM (top dose mostly 57.5 µM), most hits filed as inhibitors; note: nearly all actives have a fitted effect of over 45% in size
Rabbit FBPA inh: rabbit FBP aldolase inhibition by Giardia aldolase hits; shares compounds with Giardia FBPA inh-1; Rabbit muscle FBPA enzyme inhibition, selectivity counter-screen; Potency, µM (highest dose often 57.5 µM), actives largely listed as inhibitors; 1,500 compounds, 4% hits; note: nearly all actives have a fitted effect of over 60% in size
GAPDH coupling: GAPDH inhibition flagged for Giardia aldolase hits | Potency, µM (titrated, usually from 57.5 µM), actives largely listed as inhibitors | GAPDH coupling enzyme counterscreen, biochemical, qHTS | 1,500 compounds, 6% hits | shares compounds with Giardia FBPA inh-1; note: nearly all actives have a fitted effect of over 55% in size
Of the large screens only hits and unclear results are named; the others gave an inactive call (follow-up assays come after a bar, where shown); [ ] = another dose, or the depositor's remark. The entries come from a sample that favours hits as a whole. Unless noted, calls come from the whole dose curve; as a rule, active = well fitted curve in the direction sought with a large enough effect; inconclusive = small, poorly fitted or top-dose-only effect, or another doubt; inactive = no such curve, though single readings can be large; an effect the other way counts as inactive or inconclusive.

CCn1ncc(-c2ccnc3cc(C(=O)O)nn23)c1C	Giardia FBPA inh-1 16µM | Giardia growth inactive | Mammal cell tox inactive | Giardia FBPA inh-2 inactive | Rabbit FBPA inh inactive | GAPDH coupling inactive
O=C(O)c1cc2nccc(-c3ccc(F)cc3)n2n1	Giardia FBPA inh-1 18µM | Giardia growth inactive | Mammal cell tox inactive | Giardia FBPA inh-2 inactive | Rabbit FBPA inh inactive | GAPDH coupling inactive
CCN(CC(=O)Nc1ccc(NC(C)=O)cc1)CC(=O)Nc1ccc(Cl)c(Cl)c1	Giardia FBPA inh-1 7.9µM | Giardia growth inactive[10.4 µM] | Mammal cell tox inactive | Giardia FBPA inh-2 inactive | Rabbit FBPA inh inactive | GAPDH coupling inactive
CCN(CC(=O)Nc1cccc(OC)c1)CC(=O)Nc1ccc(C)cc1Cl	Giardia FBPA inh-1 16µM | Giardia growth inactive[10.4 µM] | Mammal cell tox inactive | Giardia FBPA inh-2 inactive | Rabbit FBPA inh inactive | GAPDH coupling inactive
O=C(COC(=O)c1ccco1)Nc1nc2ccc([N+](=O)[O-])cc2s1	none
COc1ccc(NC(=S)N(CCCN2CCOCC2)C(C)c2cc3cccc(OC)c3o2)cc1 (stereo not drawn)	Giardia FBPA inh-1 11µM | Giardia growth inconclusive | Mammal cell tox inactive | Giardia FBPA inh-2 inactive | Rabbit FBPA inh inactive | GAPDH coupling inactive
CC(C)(C)OC(=O)N[C@@H](C(=O)OC(C)(C)C)c1ccc(Br)cc1	none (no result: Giardia FBPA inh-1, LmPK inh, Cycloheximide cs, Shiga inhibitor)
C(=N\N1CCN(Cc2cccc3ccccc23)CC1)/c1cccs1	none
